The sample as a whole holds a higher share of hits than the screen did.
NS1 function inh: inhibitors of influenza NS1 protein function; Potency, µM (top dose mostly 46.1 µM); 270,000 tested, 0.4% active; note: actives are rising curves; nearly all actives have a fitted effect of over 50% in size
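In this qHTS, NS1 from influenza A is expressed in budding yeast, where it slows growth. Cells are switched from glucose to 2% galactose medium (pH 6.0, -URA), treated with compound, and growth recovery is read at OD600.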
CHX counter: counter-screen hit for Shiga toxin inhibitors, cycloheximide; cell reporter, cycloheximide protein synthesis inhibition counterscreen; max response, %; 300,000 tested, 12% active; in the data active = max response mostly above about 13%, no sharp cut-off; inactive = mostly below about 14%; note: read at 38.3 µM for the half of the compounds with a filed dose
Shiga inhibitor: Shiga toxin inhibition | Vero cells, Shiga toxin protein synthesis inhibition reporter | 290,000 tested, 9.2% active | AID 2315 | inhibition, % at 38.7 µM; in the data active = inhibition mostly above about 28%, no sharp cut-off; inactive = mostly below about 43%
Tb PYK inh: T. brucei pyruvate kinase inhibition; Q57TT1; TbPYK enzyme, Kinase-Glo Plus ATP luminescence, 45 min; Potency, µM (series often up to 76.8 µM), usual class: inhibitors; 410,000 tested, 0.12% active; active = well fitted curve in the direction sought with a large enough effect; inconclusive = small, poorly fitted or top-dose-only effect, or another doubt; inactive = no such curve, though single readings can be large; an effect the other way counts as inactive or inconclusive; note: nearly all actives have a fitted effect of over 50% in size
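Readout: single end-point luminescence (Kinase-Glo Plus, 10 min). Reaction conditions were TbPYK/substrate plus 130 uM ADP, 45 min at RT, pH 7.2 TEA buffer. No-enzyme wells served as controls, and data were normalized before concentration-response fitting.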
LmPK inhibitor: inhibitors of Leishmania mexicana pyruvate kinase; 290,000 tested, 0.37% active; purified LmPK, Kinase-Glo ATP luminescence, 1 h; Q27686; Potency, µM (series often up to 57.5 µM), actives largely listed as inhibitors; active = well fitted curve in the direction sought with a large enough effect; inconclusive = small, poorly fitted or top-dose-only effect, or another doubt; inactive = no such curve, though single readings can be large; an effect the other way counts as inactive or inconclusive
Target sequence (Q27686 whole entry, looked up): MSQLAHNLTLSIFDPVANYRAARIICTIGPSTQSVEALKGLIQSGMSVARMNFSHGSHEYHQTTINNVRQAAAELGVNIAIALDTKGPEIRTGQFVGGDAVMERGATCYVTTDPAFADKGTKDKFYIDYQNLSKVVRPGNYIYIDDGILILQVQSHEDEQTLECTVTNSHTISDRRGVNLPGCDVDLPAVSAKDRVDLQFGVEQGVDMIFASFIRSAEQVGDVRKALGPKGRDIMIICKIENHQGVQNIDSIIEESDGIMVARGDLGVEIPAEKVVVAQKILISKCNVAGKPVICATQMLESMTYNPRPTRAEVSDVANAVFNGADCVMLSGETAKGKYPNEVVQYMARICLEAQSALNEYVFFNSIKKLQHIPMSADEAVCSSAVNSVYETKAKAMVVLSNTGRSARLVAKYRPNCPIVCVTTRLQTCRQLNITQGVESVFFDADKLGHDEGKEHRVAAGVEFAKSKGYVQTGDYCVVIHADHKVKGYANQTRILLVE
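qHTS format; LmPK 0.1 nM; substrates PEP 0.5 mM and ADP 0.1 mM. One-hour room-temperature incubation, then coupled luciferase luminescence; 0.5 nM enzyme wells mark activation.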
SARS PLP yeast: inhibitors of SARS-CoV papain-like protease in yeast. S. cerevisiae expressing SARS-CoV PLpro, growth rescue. Potency, µM (titrated, usually from 32.9 µM), most hits filed as activators. 330,000 tested, 0.19% active. AID 485353; note: nearly all actives have a fitted effect of over 55% in size
Numbers stand for hits; - = inactive; ? = inconclusive; . = no result given; + = active, no number. Unless noted, calls come from the whole dose curve.

SMILES | NS1 function inh | CHX counter | Shiga inhibitor | Tb PYK inh | LmPK inhibitor | SARS PLP yeast
COn1c(=O)c(-c2cccs2)[n+]([O-])c2ccccc21 | - | 20 | - | - | - | -
O=C(/C=C/NNC(=O)c1ccccc1)c1ccc(Br)cc1 | - | 47 | 71 | - | - | -
CS/C(N)=N/N=C/c1cc(Br)cc(Br)c1O | - | 16.9 | 64.7 | - | - | -
O=C(Nc1ccc(Nc2ccccc2)cc1)C(Cl)(Cl)Cl | - | 27 | 49 | - | - | -
COc1ccccc1OCC(=O)Nc1ccccn1 | - | 27 | - | ? | 13µM | -
CC(C)NC(=O)Nc1cccc(Cl)c1 | - | - | - | - | - | -
COc1ccc(-c2cn3nc(C)c(C)nc3n2)cc1OC | . | . | . | - | . | -
Cc1ccccc1CN1C(=O)C(O)(CC(=O)c2cccc(Br)c2)c2ccccc21 (centres undefined) | . | . | . | - | . | .
CCN(CC)c1ccc(-c2n[nH]c(=S)n2-c2ccccc2C)cc1 | - | - | - | ? | - | -
CC1CCCCC12NC(=O)N(Cc1cc(=O)n3ccsc3n1)C2=O (centres undefined) | - | 30 | - | - | - | -
C=CCn1c(=O)n(C2OC(CO)C(O)C2O)c2nc(N)[nH]c(=O)c21 (centres undefined) | . | - | - | - | . | .
COc1ccc(-c2csc(N3CCSCC3)n2)cc1 | - | 55.6 | 95.1 | ? | - | -
COC(=O)c1c(NC(=O)CN2CCC(C(N)=O)CC2)c2c(C)cccc2n1C | ? | - | - | - | - | -
COc1ccc(CNC(=O)C[C@@H]2C[C@H]3c4cc(NC(=O)C5CCC5)ccc4O[C@H]3[C@@H](CO)O2)cc1 | . | . | . | - | . | .
Cc1ccc(Nc2nc(N)nc(CSc3nc(C)cc(C)n3)n2)cc1 | - | - | - | - | - | .
COc1ccc(C#Cc2c(-c3ccccc3)n(C)c3ccccc23)cc1 | . | . | . | - | . | -
Cc1cc2oc(=O)cc(-c3ccccc3)c2c(C)c1-c1ccc(O)cc1 | . | - | - | - | . | -
CC(=O)c1ccc(NC(=O)c2cc(CC(C)C)on2)cc1 | - | 18.1 | + | - | - | -
O=C(CCCOc1ccccc1)Nc1nccs1 | - | - | - | - | - | -
CC1CCN(CCc2nc3cc(NC(=O)Nc4ccccc4)ccc3n2C)CC1 | - | 35 | 111 | - | - | -
COc1ccccc1C/C(N)=N/OC(=O)c1cccs1 | - | 18 | - | - | - | -
COc1ccc(Cl)cc1-c1noc([C@@H]2O[C@H](CO)[C@H](O)[C@H](O)[C@H]2O)n1 | . | . | . | - | . | .
S=C(NCc1ccco1)Nc1ccc(Oc2ccccc2)cc1 | - | 34.4 | - | - | - | -
Cc1cc(Cl)ccc1OCC(=O)NCc1ccncc1 | - | - | - | - | - | -
CCCC(NC(=O)c1ccc(Br)o1)c1nc2ccccc2[nH]1 (centres undefined) | . | . | . | - | . | -
SMILES | NS1 function inh | CHX counter | Shiga inhibitor | Tb PYK inh | LmPK inhibitor | SARS PLP yeast
O=C(NC(=O)c1ccccc1F)OCc1ccc(Cl)cc1Cl | - | 26.4 | 69.3 | - | - | -
CN(C)CCCN(C(=O)c1ccc(Br)s1)c1nc2cc3c(cc2s1)OCCO3 | . | . | . | - | . | .
COc1ccc(Br)cc1CN(C)C(=O)c1ccccc1SCC(=O)N1CCCC1 | . | . | . | - | . | .
Cc1ccc(NC(=O)Cn2c(=O)n(Cc3ccccc3)c(=O)c3c(C)c(C)sc32)c(C)c1 | . | . | . | - | . | .
O=C(CNC(=O)c1ccccc1F)NC1=NCCS1 | - | - | - | - | - | -
CCCCOC(=O)c1ccc(OC(=O)c2cccnc2)cc1 | - | 24 | 33 | - | - | -
CCc1cccc(NC(=O)c2oc3ccc4c(c3c2C)C(=O)CC(C)(C)O4)c1 | . | . | . | - | . | .
Cc1ccc2nc(SCC(=O)c3c[nH]c4ccccc34)[nH]c2c1 | - | - | 70.5 | - | - | -
CC1CCN(c2ccc(C(=O)NCc3cccs3)cn2)CC1 | - | 51.7 | - | - | - | -
COC(=O)C1C(=O)c2c([nH]c(C(=O)OC3CCCC3C)c2C)CC1C (centres undefined) | - | 27 | 67 | - | - | -
Cn1cnc(S(=O)(=O)N2CCC(C(=O)N3CCN(c4ccccc4F)CC3)CC2)c1 | . | . | . | - | . | .
Cc1ccc(CCNC(=O)C23C[C@H]4C[C@@H](C2)CC(n2nnc(C)n2)(C4)C3)cc1 | . | 41 | - | - | - | -
O=S(=O)(c1cccc(F)c1)N1CCN(S(=O)(=O)c2ccc3c(c2)OCCO3)CC1 | . | - | - | . | . | .
CCc1cc(C(=O)Nc2ncccc2O)sc1C | - | 36.5 | 55.2 | - | - | -
Cc1ccc(N2C(=O)/C(=C\c3ccco3)SC2=S)cc1 | ? | - | 64 | - | - | -
Cn1c(/C=C/c2ccccc2[N+](=O)[O-])nc2ccccc2c1=O | - | 9.2 | - | - | - | -
Cc1cccc(N2C(=O)C(CC(=O)Nc3ccc(F)cc3)N(C3CCCC3)C2=O)c1 (centres undefined) | . | . | . | - | . | .
CC(=O)c1ccc(Oc2ncnc3sccc23)cc1 | . | 48.1 | 79.5 | - | - | -
CN1C(=O)CC(C)(c2ccccc2)C1=O (centres undefined) | . | . | . | - | . | .
CCNc1ccc(C(=O)O)cc1N | - | 32 | 61 | - | - | -
N#Cc1ccccc1OCCN1C(=O)c2ccccc2C1=O | - | 40 | 86 | - | - | -
O=C(O)c1cccc(NC(=O)c2cccc(S(=O)(=O)Nc3cccc(F)c3)c2)c1 | . | . | . | - | . | .
Cc1ccc(NC2=C(NCCO)C(=O)c3ccccc3C2=O)cc1 | - | 32.3 | 86.8 | - | - | -
COc1ccc(CC(=O)NCc2nnc(SCC(=O)c3ccc(OC)cc3)n2C)cc1 | . | - | - | - | - | -
O=C(c1cc(-c2ccccc2Cl)on1)N1CCN(C(=O)c2ccco2)CC1 | - | - | - | - | - | -
SMILES | NS1 function inh | CHX counter | Shiga inhibitor | Tb PYK inh | LmPK inhibitor | SARS PLP yeast
O=C(Nc1ccccc1C(=O)O)c1cccc(NC(=O)c2ccc(Br)o2)c1 | - | - | - | - | - | -
COc1ccc(-n2nc(C(=O)N(C)c3cc(C)ccc3C)c3c4ccccc4n(C)c3c2=O)cc1Cl | . | . | . | - | . | .
O=C(N/N=C/c1cccs1)c1ccc2c(c1)OCO2 | - | 25.0 | - | - | - | -
O=C(c1cc2c(=O)oc3ccccc3c2s1)N1CCOCC1 | - | 31 | - | - | - | -
CCOc1ccc(S(=O)(=O)Nc2ccc(C(=O)NCc3ccncc3)cc2)cc1 | . | . | . | - | . | -
CCOc1cc(/C=C/c2ccc3cccc([N+](=O)[O-])c3n2)ccc1O | - | 12.8 | - | - | - | -
COc1cc(NC(=O)COC(=O)c2ccc(C)c(S(=O)(=O)N3CCCCC3)c2)c(C)cc1[N+](=O)[O-] | ? | 72 | 57 | - | - | -
O=C(NCCc1ccc(Cl)cc1)Nc1cccc(Cl)c1 | - | - | 37 | - | - | -
O=C(CSc1nnc(CNC(=O)c2cccs2)o1)Nc1ccc(Br)cc1 | - | - | - | - | - | -
COc1cccc(/C=N/n2c(C)nc3ccccc32)c1OC | - | - | 37.9 | - | - | -
